# Test results: PubChem BioAssay AID651742 (Broad Institute, 2012)
# The campaign covered roughly 5,600 compounds. About 780 (14%) were called active. Another 3% or so got no clear call; they are omitted. The list is a sample of the results. A number with no mark means an inactive call.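 The calls were made as follows: active = mean signal decrease across replicates above about 35% based on untreated-well scatter, with enough replicates individually passing (limit read from the data); inconclusive = no rule stated though some were filed; inactive = the rest.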
# Test: NIH3T3 cell viability loss – cherry-pick, single point, cytotoxicity control for T. cruzi proliferation inhibitor project, confirmation (AID 651742);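 also: 0% = median of neutral control wells and 100% = median of positive control wells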
# Settings: NIH/3T3 viability, CellTiter-Glo ATP luminescence, 90 h; at 8.35 µM; hits give high values
row,Compound,cytotoxicity (signal decrease)
1,C[C@@H]1CN([C@@H](C)CO)C(=O)c2cc(C#CC3CCCCC3)cnc2O[C@H]1CN(C)S(=O)(=O)c1ccccc1,17.3%
2,C[C@@H]1CN([C@H](C)CO)C(=O)c2cccc(NC(=O)c3cnccn3)c2O[C@@H]1CN(C)Cc1ccc(C(=O)Nc2ccccc2N)cc1,32.5%
3,O=C(C1CCC1)N1CCCCN2[C@H](CO)[C@H](c3ccc(-c4ccncc4)cc3)[C@@H]2C1,-4.89%
4,O=S(=O)(c1ccccc1)N1CC[C@@H]2[C@@H](CO)Nc3ccc(C#Cc4cccc(F)c4)cc3[C@@H]21,33%
5,C[C@H](CO)N1C[C@H](C)[C@H](CN(C)Cc2ccncc2)Oc2cc(-c3ccncc3)ccc2S1(=O)=O,19.9%
6,CNC[C@H]1OCCCC[C@H](C)Oc2ccc(NC(=O)Nc3c(C)noc3C)cc2C(=O)N([C@H](C)CO)C[C@H]1C,6.78%
7,C[C@@H]1CCCCO[C@H](CN(C)Cc2ccccc2)[C@@H](C)CN([C@@H](C)CO)C(=O)c2cc(NC(=O)Nc3ccc(F)cc3)ccc2O1,27.1%
8,COc1cccc(S(=O)(=O)N2CCCCN3[C@H](CO)[C@H](c4ccc(C#CC5CC5)cc4)[C@H]3C2)c1,24.2%
9,Cc1ccccc1-c1ccc([C@H]2[C@H]3CN(S(=O)(=O)c4ccc(F)cc4)CCCCN3[C@H]2CO)cc1,12%
10,C[C@H]1CN([C@@H](C)CO)C(=O)c2ccccc2-c2ccccc2CO[C@@H]1CN(C)S(=O)(=O)c1ccc(C(F)(F)F)cc1,38.8% (active)
11,C[C@H](CO)N1C[C@H](C)[C@H](CN(C)C(=O)Nc2ccc(C(F)(F)F)cc2)OCCCC[C@H](C)Oc2ccc(NC(=O)C3CCCCC3)cc2C1=O,-27%
12,C[C@@H]1CCCCO[C@H](CN(C)Cc2ccc(Cl)c(Cl)c2)[C@H](C)CN([C@@H](C)CO)C(=O)c2cc(NC(=O)C3CCCCC3)ccc2O1,12.1%
13,C[C@@H]1CN([C@H](C)CO)C(=O)c2cc(NC(=O)Nc3ccc(F)cc3)ccc2O[C@@H](C)CCCCO[C@@H]1CN(C)CC1CCCCC1,24.8%
14,CC(C)CC#Cc1ccc2c(c1)O[C@H](CN(C)S(=O)(=O)c1cccc(F)c1)[C@@H](C)CN([C@@H](C)CO)S2(=O)=O,14.5%
15,CC(C)NC(=O)Nc1ccc2c(c1)C(=O)N([C@H](C)CO)C[C@H](C)[C@H](CN(C)C(=O)Nc1ccc(C(F)(F)F)cc1)OCCCC[C@@H](C)O2,-9.66%
16,C[C@H]1CN([C@@H](C)CO)C(=O)c2cc(NC(=O)Nc3ccc4c(c3)OCO4)ccc2O[C@@H]1CN(C)Cc1ccc(Oc2ccccc2)cc1,16%

row,Compound,cytotoxicity (signal decrease)
1,COc1cccc(S(=O)(=O)Nc2ccc3c(c2)[C@H]2C[C@H](CC(=O)NCc4ccc(Cl)cc4)O[C@H](CO)[C@H]2O3)c1,-23.8%
2,CCCC#Cc1ccc([C@H]2[C@H](CO)N3CCCCN(C(=O)c4ccc5c(c4)OCO5)C[C@@H]23)cc1,35.2% (active)
3,C[C@H](CO)N1C[C@H](C)[C@H](CN(C)Cc2cccnc2)Oc2cc(C#CC3CCCC3)ccc2S1(=O)=O,32%
4,COc1ccccc1C#Cc1ccc([C@@H]2[C@H](CO)N3CCCCN(C(=O)C4CCCC4)C[C@@H]23)cc1,53.5% (active)
5,C[C@@H]1CN([C@H](C)CO)C(=O)c2cc(NS(=O)(=O)c3cccs3)ccc2O[C@@H](C)CCCCO[C@H]1CN(C)Cc1ccc(C(F)(F)F)cc1,5.21%
6,CN(C)C(=O)c1ccc(-c2ccc([C@H]3[C@@H](CO)N4CCCCN(CC5CC5)C[C@H]34)cc2)cc1,-1.46%
7,O=C(C1CC1)N1CCCCN2[C@H](CO)[C@H](c3ccc(-c4cccc(F)c4)cc3)[C@H]2C1,2.61%
8,CC(=O)N(C)C[C@@H]1[C@@H](c2ccc(-c3ccccc3F)cc2)[C@@H](CO)N1C(C)=O,0.445%
9,COc1ccc(C#Cc2cnc3c(c2)C(=O)N([C@@H](C)CO)C[C@H](C)[C@@H](CN(C)C(C)=O)O3)cc1,-3.17%
10,Cc1ccc(S(=O)(=O)N(C)C[C@@H]2OCCCC[C@@H](C)Oc3ccc(NS(=O)(=O)c4ccc(F)cc4)cc3C(=O)N([C@H](C)CO)C[C@H]2C)cc1,-0.859%
11,COc1ccc(-c2ccc([C@H]3[C@H]4CN(C(=O)c5ccc6c(c5)OCO6)CCCCN4[C@H]3CO)cc2)cc1,44.1% (active)
12,C[C@H]1CN([C@@H](C)CO)S(=O)(=O)c2ccc(C#Cc3cccc(F)c3)cc2O[C@@H]1CN(C)S(=O)(=O)c1cn(C)cn1,44.8% (active)
13,C[C@H](O)C#Cc1ccc([C@H]2[C@H]3CN(S(=O)(=O)Cc4ccccc4)CCCCN3[C@H]2CO)cc1,10.3%
14,C[C@@H]1CN([C@H](C)CO)S(=O)(=O)c2ccc(-c3cccc(C#N)c3)cc2O[C@@H]1CN(C)C(=O)Nc1ccccc1F,45.7% (active)
15,C[C@H]1CCCCO[C@H](CN(C)Cc2ccccc2)[C@@H](C)CN([C@@H](C)CO)C(=O)c2cc(NC(=O)NC3CCCCC3)ccc2O1,12.5%
